Out of some 5,500 compounds screened, about 2,000 (36%) were called active. About 18% were inconclusive and are not listed. No stated cut-off is given here; in the data, active means normalized growth mostly below about 0.91 (no sharp cut-off); inconclusive means no clear call, values can overlap the other calls; inactive means mostly above about 0.92. Some of the results follow.
Test: chemical genetic growth profiling, strain panel (AID 1159580);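 further: tested at 20 µM; growth read once vehicle control cultures reached saturation at 30 °C; 1 = growth at the plate median or of vehicle wells; lower values mean less growth of the strain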
Details: growth OD
[1] = S. cerevisiae deletion strains, locus YJR075W, strain HOC1, active compounds read low
[2] = S. cerevisiae deletion strains, locus YMR307W, strain GAS1, active compounds read low
[3] = S. cerevisiae deletion strains, locus YDL101C, strain DUN1, active compounds read low
[4] = S. cerevisiae deletion strains, locus YHR030C, strain SLT2, active compounds read low
[5] = S. cerevisiae deletion strains, locus YJL095W, strain BCK1, active compounds read low
[6] = S. cerevisiae deletion strains, locus YOR061W, strain CKA2, active compounds read low

Measured: normalized growth

O=[N+]([O-])c1ccc(CSc2ncnc3c2ncn3[C@@H]2O[C@H](CO)[C@H](O)C2O)cc1 (stereo partly drawn)
inactive: S. cerevisiae deletion strains, locus YAL013W, strain DEP1, active compounds read low 1.01 | S. cerevisiae deletion strains, locus YAL040C, strain CLN3, active compounds read low 1.01 | S. cerevisiae deletion strains, locus YCL061C, strain MRC1 (second series), active compounds read low 1.01 | S. cerevisiae deletion strains, locus YDR363W, strain ESC2, active compounds read low 1.01 | S. cerevisiae deletion strains, locus YER002W, strain NOP16, active compounds read low 0.997 | [1] 1.01 | [2] 0.996 | S. cerevisiae deletion strains, locus YNL175C, strain NOP13, active compounds read low 1.01 | S. cerevisiae deletion strains, locus YNL197C, strain WHI3, active compounds read low 1.01 | S. cerevisiae deletion strains, locus YNL224C, strain SQS1, active compounds read low 1 | S. cerevisiae deletion strains, locus YNL322C, strain KRE1, active compounds read low 1.01 | S. cerevisiae deletion strains, locus YOR083W, strain WHI5 (second series), active compounds read low 0.992 | S. cerevisiae deletion strains, locus YPL055C, strain LGE1, active compounds read low 1.01 | S. cerevisiae deletion strains, locus YPL241C, strain CIN2, active compounds read low 1.01

CC1(C)C(O)CC(O)C2(C)C1CC(=O)C1(C)C2CCC2(C)C(C(=O)O)OC(=O)C3OC321 (stereo not drawn)
inactive: S. cerevisiae deletion strains, locus YBR021W, strain FUR4, active compounds read low 1.01 | S. cerevisiae deletion strains, locus YBR229C, strain ROT2, active compounds read low 1.01 | S. cerevisiae deletion strains, locus YCL029C, strain bik1, active compounds read low 0.996 | S. cerevisiae deletion strains, locus YDL035C, strain GPR1, active compounds read low 1.01 | S. cerevisiae deletion strains, locus YDL074C, strain BRE1, active compounds read low 1 | [3] 1.01 | S. cerevisiae deletion strains, locus YDL185W, strain tfp1, active compounds read low 0.984 | S. cerevisiae deletion strains, locus YDL192W, strain arf1, active compounds read low 1 | S. cerevisiae deletion strains, locus YDR101C, strain arx1, active compounds read low 1 | S. cerevisiae deletion strains, locus YDR150W, strain NUM1, active compounds read low 1.02 | S. cerevisiae deletion strains, locus YDR162C, strain NBP2, active compounds read low 1.03 | S. cerevisiae deletion strains, locus YDR318W, strain mcm21, active compounds read low 1 | S. cerevisiae deletion strains, locus YDR388W, active compounds read low 1 | S. cerevisiae deletion strains, locus YDR502C, strain sam2, active compounds read low 1.02 | S. cerevisiae deletion strains, locus YEL061C, strain CIN8, active compounds read low 1 | S. cerevisiae deletion strains, locus YER110C, active compounds read low 0.995 | S. cerevisiae deletion strains, locus YER155C, strain BEM2, active compounds read low 1.01 | S. cerevisiae deletion strains, locus YER167W, strain BCK2, active compounds read low 1.01 | S. cerevisiae deletion strains, locus YGL078C, strain dbp3, active compounds read low 0.996 | S. cerevisiae deletion strains, locus YGL086W, strain mad1, active compounds read low 1.01 | S. cerevisiae deletion strains, locus YGL248W, strain PDE1, active compounds read low 1.01 | S. cerevisiae deletion strains, locus YGR135W, strain pre9, active compounds read low 1.01 | S. cerevisiae deletion strains, locus YGR229C, strain SMI1, active compounds read low 1.01 | S. cerevisiae deletion strains, locus YGR252W, strain gcn5, active compounds read low 0.974 | [4] 1.01 | S. cerevisiae deletion strains, locus YHR079C, strain IRE1 (second series), active compounds read low 0.994 | S. cerevisiae deletion strains, locus YHR094C, strain hxt1, active compounds read low 1.01 | S. cerevisiae deletion strains, locus YHR129C, strain ARP1, active compounds read low 1.01 | S. cerevisiae deletion strains, locus YHR200W, strain rpn10, active compounds read low 1 | S. cerevisiae deletion strains, locus YIL066C, strain RNR3, active compounds read low 1.02 | S. cerevisiae deletion strains, locus YIL073C, strain SPO22, active compounds read low 1.03 | S. cerevisiae deletion strains, locus YIL125W, strain kgd1, active compounds read low 0.994 | S. cerevisiae deletion strains, locus YIR030C, strain dcg1, active compounds read low 0.999 | [5] 1.02 | S. cerevisiae deletion strains, locus YJL134W, strain LCB3, active compounds read low 1.01 | S. cerevisiae deletion strains, locus YJL168C, strain set2, active compounds read low 0.985 | S. cerevisiae deletion strains, locus YJL187C, strain SWE1 (second series), active compounds read low 1.01 | S. cerevisiae deletion strains, locus YJR043C, strain POL32, active compounds read low 1.02 | [1] 1.01 | S. cerevisiae deletion strains, locus YKL009W, strain mrt4, active compounds read low 0.986 | S. cerevisiae deletion strains, locus YKL068W, active compounds read low 1 | S. cerevisiae deletion strains, locus YKL085W, strain MDH1 (second series), active compounds read low 1 | S. cerevisiae deletion strains, locus YKL085W, strain MDH1, active compounds read low 1 | S. cerevisiae deletion strains, locus YKR001C, strain vps1, active compounds read low 0.99 | S. cerevisiae deletion strains, locus YLR039C, strain RIC1, active compounds read low 1.03 | S. cerevisiae deletion strains, locus YLR058C, strain SHM2, active compounds read low 1.01 | S. cerevisiae deletion strains, locus YLR102C, strain apc9, active compounds read low 0.998 | S. cerevisiae deletion strains, locus YLR262C, strain YPT6, active compounds read low 1 | S. cerevisiae deletion strains, locus YLR268W, strain sec22, active compounds read low 1.01 | S. cerevisiae deletion strains, locus YLR330W, strain CHS5, active compounds read low 1.01 | S. cerevisiae deletion strains, locus YLR342W, strain FKS1 (second series), active compounds read low 1 | S. cerevisiae deletion strains, locus YLR371W, strain rom2, active compounds read low 1.01 | S. cerevisiae deletion strains, locus YLR418C, strain cdc73, active compounds read low 1 | S. cerevisiae deletion strains, locus YML016C, strain PPZ1, active compounds read low 1.01 | S. cerevisiae deletion strains, locus YML032C, strain rad52, active compounds read low 1.01 | S. cerevisiae deletion strains, locus YML124C, strain tub3, active compounds read low 1 | S. cerevisiae deletion strains, locus YMR078C, strain ctf18, active compounds read low 0.984 | S. cerevisiae deletion strains, locus YMR223W, strain ubp8, active compounds read low 1.01 | S. cerevisiae deletion strains, locus YMR263W, strain SAP30, active compounds read low 1.01 | [2] 0.99 | S. cerevisiae deletion strains, locus YNL067W, strain RPL9B, active compounds read low 1.02 | S. cerevisiae deletion strains, locus YNL128W, strain TEP1, active compounds read low 1.02 | S. cerevisiae deletion strains, locus YNL153C, strain GIM3, active compounds read low 1.01 | S. cerevisiae deletion strains, locus YNL233W, strain BNI4, active compounds read low 1 | S. cerevisiae deletion strains, locus YNL250W, strain rad50, active compounds read low 0.999 | S. cerevisiae deletion strains, locus YNL271C, strain bni1, active compounds read low 0.993 | S. cerevisiae deletion strains, locus YNL298W, strain CLA4, active compounds read low 1.01 | S. cerevisiae deletion strains, locus YNL307C, strain MCK1, active compounds read low 1 | S. cerevisiae deletion strains, locus YNR052C, strain pop2, active compounds read low 0.994 | S. cerevisiae deletion strains, locus YOL012C, strain htz1 0.868 | S. cerevisiae deletion strains, locus YOL147C, strain pex11, active compounds read low 0.993 | [6] 1.01 | S. cerevisiae deletion strains, locus YOR069W, strain VPS5, active compounds read low 1.01 | S. cerevisiae deletion strains, locus YOR136W, strain idh2, active compounds read low 0.997 | S. cerevisiae deletion strains, locus YOR144C, strain elg1, active compounds read low 0.992 | S. cerevisiae deletion strains, locus YOR184W, strain ser1, active compounds read low 1.03 | S. cerevisiae deletion strains, locus YOR316C, strain cot1, active compounds read low 0.995 | S. cerevisiae deletion strains, locus YPR119W, strain clb2, active compounds read low 0.989 | S. cerevisiae deletion strains, locus YPR141C, strain kar3, active compounds read low 0.999 | S. cerevisiae deletion strains, locus YPR163C, strain tif3, active compounds read low 1.01 | S. cerevisiae deletion strains, locus YPR167C, strain met16, active compounds read low 0.997 | S. cerevisiae deletion strains, strain wtn01, active compounds read low 0.981 | S. cerevisiae strains, strain wild type, active compounds read low 1.01

CC(C)c1ccc(N2C=Nc3ccc(C(C)C)cc3C2)cc1
inactive: S. cerevisiae deletion strains, locus YAR019C, strain CDC15, active compounds read low 0.998 | S. cerevisiae deletion strains, locus YBL105C, strain PKC1, active compounds read low 0.995 | S. cerevisiae deletion strains, locus YBR135W, strain CKS1, active compounds read low 0.997 | S. cerevisiae deletion strains, locus YBR136W, strain MEC1, active compounds read low 0.995 | S. cerevisiae deletion strains, locus YBR160W, strain CDC28, active compounds read low 1 | S. cerevisiae deletion strains, locus YDL017W, strain CDC7, active compounds read low 1 | S. cerevisiae deletion strains, locus YDL028C, strain MPS1, active compounds read low 1.01 | [3] 1 | S. cerevisiae deletion strains, locus YDL108W, strain KIN28, active compounds read low 0.993 | S. cerevisiae deletion strains, locus YDL132W, strain cdc53, active compounds read low 0.995 | S. cerevisiae deletion strains, locus YDL214C, strain PRR2, active compounds read low 0.971 | S. cerevisiae deletion strains, locus YDR052C, strain DBF4, active compounds read low 1 | S. cerevisiae deletion strains, locus YDR054C, strain cdc34, active compounds read low 0.992 | S. cerevisiae deletion strains, locus YDR226W, strain ADK1, active compounds read low 0.984 | S. cerevisiae deletion strains, locus YDR477W, strain SNF1, active compounds read low 0.97 | S. cerevisiae deletion strains, locus YER123W, strain YCK3, active compounds read low 0.934 | S. cerevisiae deletion strains, locus YER133W, strain GLC7, active compounds read low 0.968 | S. cerevisiae deletion strains, locus YFL009W, strain cdc4, active compounds read low 1 | S. cerevisiae deletion strains, locus YFL029C, strain CAK1, active compounds read low 1 | S. cerevisiae deletion strains, locus YFR003C, strain YPI1, active compounds read low 1 | S. cerevisiae deletion strains, locus YFR019W, strain FAB1, active compounds read low 0.942 | S. cerevisiae deletion strains, locus YFR028C, strain CDC14, active compounds read low 0.987 | S. cerevisiae deletion strains, locus YGR040W, strain KSS1, active compounds read low 0.973 | S. cerevisiae deletion strains, locus YGR052W, strain FMP48, active compounds read low 1.09 | S. cerevisiae deletion strains, locus YGR092W, strain DBF2, active compounds read low 1.01 | [4] 0.898 | S. cerevisiae deletion strains, locus YHR079C, strain IRE1, active compounds read low 0.988 | S. cerevisiae deletion strains, locus YHR082C, strain KSP1, active compounds read low 1.04 | S. cerevisiae deletion strains, locus YHR205W, strain SCH9, active compounds read low 0.975 | S. cerevisiae deletion strains, locus YIL147C, strain SLN1, active compounds read low 1 | [5] 0.953 | S. cerevisiae deletion strains, locus YJL128C, strain PBS2, active compounds read low 0.982 | S. cerevisiae deletion strains, locus YJL157C, strain FAR1, active compounds read low 0.995 | S. cerevisiae deletion strains, locus YJR016C, strain ILV3, active compounds read low 1 | S. cerevisiae deletion strains, locus YJR066W, strain TOR1 (second series), active compounds read low 0.972 | S. cerevisiae deletion strains, locus YJR066W, strain TOR1, active compounds read low 1 | S. cerevisiae deletion strains, locus YKL048C, strain ELM1, active compounds read low 0.995 | S. cerevisiae deletion strains, locus YKL067W, strain YNK1, active compounds read low 0.963 | S. cerevisiae deletion strains, locus YKL101W, strain HSL1, active compounds read low 0.978 | S. cerevisiae deletion strains, locus YKL193C, strain SDS22, active compounds read low 0.997 | S. cerevisiae deletion strains, locus YKL203C, strain TOR2, active compounds read low 1.02 | S. cerevisiae deletion strains, locus YLR113W, strain HOG1, active compounds read low 0.97 | S. cerevisiae deletion strains, locus YLR133W, strain CKI1, active compounds read low 0.98 | S. cerevisiae deletion strains, locus YLR403W, strain SFP1, active compounds read low 0.988 | S. cerevisiae deletion strains, locus YML070W, strain DAK1, active compounds read low 0.96 | S. cerevisiae deletion strains, locus YMR001C, strain CDC5, active compounds read low 1 | S. cerevisiae deletion strains, locus YMR205C, strain PFK2 (second series), active compounds read low 0.972 | S. cerevisiae deletion strains, locus YMR277W, strain FCP1, active compounds read low 0.989 | S. cerevisiae deletion strains, locus YNL006W, strain LST8, active compounds read low 1.01 | S. cerevisiae deletion strains, locus YNL020C, strain ARK1, active compounds read low 0.987 | S. cerevisiae deletion strains, locus YNL161W, strain CBK1, active compounds read low 1 | S. cerevisiae deletion strains, locus YNL183C, strain NPR1, active compounds read low 0.968 | S. cerevisiae deletion strains, locus YNL207W, strain RIO2, active compounds read low 1.01 | S. cerevisiae deletion strains, locus YNL222W, strain SSU72, active compounds read low 1 | S. cerevisiae deletion strains, locus YNL307C, strain MCK1 (second series), active compounds read low 0.957 | S. cerevisiae deletion strains, locus YOL078W, strain AVO1, active compounds read low 1 | S. cerevisiae deletion strains, locus YOL136C, strain PFK27, active compounds read low 0.964 | [6] 0.999 | S. cerevisiae deletion strains, locus YOR119C, strain RIO1, active compounds read low 1.08 | S. cerevisiae deletion strains, locus YOR231W, strain MKK1, active compounds read low 0.99 | S. cerevisiae deletion strains, locus YOR329C, strain SCD5, active compounds read low 0.998 | S. cerevisiae deletion strains, locus YPL031C, strain PHO85, active compounds read low 0.973 | S. cerevisiae deletion strains, locus YPL153C, strain RAD53, active compounds read low 0.983 | S. cerevisiae deletion strains, locus YPL204W, strain HRR25, active compounds read low 0.949 | S. cerevisiae deletion strains, locus YPL209C, strain IPL1, active compounds read low 1 | S. cerevisiae deletion strains, locus YPL256C, strain CLN2, active compounds read low 0.97 | S. cerevisiae deletion strains, locus YPR025C, strain CCL1, active compounds read low 1 | S. cerevisiae deletion strains, locus YPR106W, strain ISR1, active compounds read low 0.998 | S. cerevisiae deletion strains, locus YPR111W, strain DBF20, active compounds read low 0.985 | S. cerevisiae deletion strains, strain NNK1, active compounds read low 1.01 | S. cerevisiae deletion strains, strain TSCII, active compounds read low 1.01

— PubChem BioAssay AID1159580 (chemical genetic matrix, 2015)
